Test results taken from PubChem BioAssay.
Activity calls are given as the source filed them.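 How the source made its calls: active means normalized viability below 100% at a tested concentration; inactive means the rest.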

test: ovarian cancer cell viability with rucaparib, profiling panel, oncology-focused library, rucaparib conditional (AID 1508598); conditions: patient-derived ovarian cancer cells, CellTiter-Glo viability, 144 h; at 0.00488 µM; OCI-C5x cells; without rucaparib; hits give low values

Row | SMILES | viability
1 | CC(C)[C@@]12O[C@@H]1[C@@H]1O[C@]13[C@]1(O[C@@H]1C[C@@H]1C4=C(CC[C@@]13C)C(=O)OC4)[C@@H]2O | 7.6% (active)
2 | C/C(=C\c1csc(C)n1)[C@H]1C[C@@H]2O[C@]2(C)CCC[C@H](C)[C@H](O)[C@@H](C)C(=O)C(C)(C)[C@H](O)CC(=O)O1 | 27.9% (active)
3 | C/C(=C\c1csc(C)n1)[C@H]1C[C@@H]2O[C@@H]2CCC[C@H](C)[C@H](O)[C@@H](C)C(=O)C(C)(C)[C@H](O)CC(=O)O1 | 23.1% (active)

same assay, conditions: patient-derived ovarian cancer cells, CellTiter-Glo viability, 144 h; at 0.00488 µM; OCI-P5x cells; with rucaparib 20 µM; hits give low values; 100% = cells with rucaparib alone

Row | SMILES | viability
4 | CC(C)[C@@]12O[C@@H]1[C@@H]1O[C@]13[C@]1(O[C@@H]1C[C@@H]1C4=C(CC[C@@]13C)C(=O)OC4)[C@@H]2O | 13.9% (active)
5 | C/C(=C\c1csc(C)n1)[C@H]1C[C@@H]2O[C@]2(C)CCC[C@H](C)[C@H](O)[C@@H](C)C(=O)C(C)(C)[C@H](O)CC(=O)O1 | 48% (active)
6 | C/C(=C\c1csc(C)n1)[C@H]1C[C@@H]2O[C@@H]2CCC[C@H](C)[C@H](O)[C@@H](C)C(=O)C(C)(C)[C@H](O)CC(=O)O1 | 51% (active)

same assay, conditions: patient-derived ovarian cancer cells, CellTiter-Glo viability, 144 h; at 0.00488 µM; OCI-P5x cells; without rucaparib; hits give low values

Row | SMILES | viability
7 | CC(C)[C@@]12O[C@@H]1[C@@H]1O[C@]13[C@]1(O[C@@H]1C[C@@H]1C4=C(CC[C@@]13C)C(=O)OC4)[C@@H]2O | 8.9% (active)
8 | C/C(=C\c1csc(C)n1)[C@H]1C[C@@H]2O[C@]2(C)CCC[C@H](C)[C@H](O)[C@@H](C)C(=O)C(C)(C)[C@H](O)CC(=O)O1 | 17.6% (active)
9 | C/C(=C\c1csc(C)n1)[C@H]1C[C@@H]2O[C@@H]2CCC[C@H](C)[C@H](O)[C@@H](C)C(=O)C(C)(C)[C@H](O)CC(=O)O1 | 16.8% (active)

same assay, conditions: patient-derived ovarian cancer cells, CellTiter-Glo viability, 144 h; at 0.0195 µM; OCI-C5x cells; with rucaparib 10 µM; hits give low values; 100% = cells with rucaparib alone

Row | SMILES | viability
10 | CC(C)[C@@]12O[C@@H]1[C@@H]1O[C@]13[C@]1(O[C@@H]1C[C@@H]1C4=C(CC[C@@]13C)C(=O)OC4)[C@@H]2O | 10.1% (active)
11 | C/C(=C\c1csc(C)n1)[C@H]1C[C@@H]2O[C@]2(C)CCC[C@H](C)[C@H](O)[C@@H](C)C(=O)C(C)(C)[C@H](O)CC(=O)O1 | 34.8% (active)
12 | C/C(=C\c1csc(C)n1)[C@H]1C[C@@H]2O[C@@H]2CCC[C@H](C)[C@H](O)[C@@H](C)C(=O)C(C)(C)[C@H](O)CC(=O)O1 | 29.1% (active)

same assay, conditions: patient-derived ovarian cancer cells, CellTiter-Glo viability, 144 h; at 0.0195 µM; OCI-C5x cells; without rucaparib; hits give low values

Row | SMILES | viability
13 | CC(C)[C@@]12O[C@@H]1[C@@H]1O[C@]13[C@]1(O[C@@H]1C[C@@H]1C4=C(CC[C@@]13C)C(=O)OC4)[C@@H]2O | 8.03% (active)
14 | C/C(=C\c1csc(C)n1)[C@H]1C[C@@H]2O[C@]2(C)CCC[C@H](C)[C@H](O)[C@@H](C)C(=O)C(C)(C)[C@H](O)CC(=O)O1 | 27.5% (active)
15 | C/C(=C\c1csc(C)n1)[C@H]1C[C@@H]2O[C@@H]2CCC[C@H](C)[C@H](O)[C@@H](C)C(=O)C(C)(C)[C@H](O)CC(=O)O1 | 22% (active)

same assay, conditions: patient-derived ovarian cancer cells, CellTiter-Glo viability, 144 h; at 0.0195 µM; OCI-P5x cells; with rucaparib 20 µM; hits give low values; 100% = cells with rucaparib alone

Row | SMILES | viability
16 | CC(C)[C@@]12O[C@@H]1[C@@H]1O[C@]13[C@]1(O[C@@H]1C[C@@H]1C4=C(CC[C@@]13C)C(=O)OC4)[C@@H]2O | 12.6% (active)
17 | C/C(=C\c1csc(C)n1)[C@H]1C[C@@H]2O[C@]2(C)CCC[C@H](C)[C@H](O)[C@@H](C)C(=O)C(C)(C)[C@H](O)CC(=O)O1 | 47.2% (active)
18 | C/C(=C\c1csc(C)n1)[C@H]1C[C@@H]2O[C@@H]2CCC[C@H](C)[C@H](O)[C@@H](C)C(=O)C(C)(C)[C@H](O)CC(=O)O1 | 53.1% (active)

same assay, conditions: patient-derived ovarian cancer cells, CellTiter-Glo viability, 144 h; at 0.0195 µM; OCI-P5x cells; without rucaparib; hits give low values

Row | SMILES | viability
19 | CC(C)[C@@]12O[C@@H]1[C@@H]1O[C@]13[C@]1(O[C@@H]1C[C@@H]1C4=C(CC[C@@]13C)C(=O)OC4)[C@@H]2O | 8.76% (active)
20 | C/C(=C\c1csc(C)n1)[C@H]1C[C@@H]2O[C@]2(C)CCC[C@H](C)[C@H](O)[C@@H](C)C(=O)C(C)(C)[C@H](O)CC(=O)O1 | 16.3% (active)
21 | C/C(=C\c1csc(C)n1)[C@H]1C[C@@H]2O[C@@H]2CCC[C@H](C)[C@H](O)[C@@H](C)C(=O)C(C)(C)[C@H](O)CC(=O)O1 | 17% (active)

same assay, conditions: patient-derived ovarian cancer cells, CellTiter-Glo viability, 144 h; at 0.0781 µM; OCI-C5x cells; with rucaparib 10 µM; hits give low values; 100% = cells with rucaparib alone

Row | SMILES | viability
22 | CC(C)[C@@]12O[C@@H]1[C@@H]1O[C@]13[C@]1(O[C@@H]1C[C@@H]1C4=C(CC[C@@]13C)C(=O)OC4)[C@@H]2O | 9.57% (active)
23 | C/C(=C\c1csc(C)n1)[C@H]1C[C@@H]2O[C@]2(C)CCC[C@H](C)[C@H](O)[C@@H](C)C(=O)C(C)(C)[C@H](O)CC(=O)O1 | 35.3% (active)
24 | C/C(=C\c1csc(C)n1)[C@H]1C[C@@H]2O[C@@H]2CCC[C@H](C)[C@H](O)[C@@H](C)C(=O)C(C)(C)[C@H](O)CC(=O)O1 | 29.4% (active)

same assay, conditions: patient-derived ovarian cancer cells, CellTiter-Glo viability, 144 h; at 0.0781 µM; OCI-C5x cells; without rucaparib; hits give low values

Row | SMILES | viability
25 | CC(C)[C@@]12O[C@@H]1[C@@H]1O[C@]13[C@]1(O[C@@H]1C[C@@H]1C4=C(CC[C@@]13C)C(=O)OC4)[C@@H]2O | 9.36% (active)
26 | C/C(=C\c1csc(C)n1)[C@H]1C[C@@H]2O[C@]2(C)CCC[C@H](C)[C@H](O)[C@@H](C)C(=O)C(C)(C)[C@H](O)CC(=O)O1 | 27.6% (active)
27 | C/C(=C\c1csc(C)n1)[C@H]1C[C@@H]2O[C@@H]2CCC[C@H](C)[C@H](O)[C@@H](C)C(=O)C(C)(C)[C@H](O)CC(=O)O1 | 22.1% (active)
